# Measured values published in PubChem BioAssay.
# Where “and” joins values, the source holds several entries; their conditions need not be identical. Equal values may be shown once. Calls of active or inactive are those of the source.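 Rule for the calls, unless noted: active = mean z-score across replicates of 1.96 or higher in either the MELAS or the Rieske mutant cell line; inactive = the rest.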
# Legend:
# [1] = liver-stage malaria parasite growth inhibition, primary screen, cell-based, HepG2, luciferase luminescence, HepG2 viability (AID 624349; in the data active = parasite load remaining mostly below about 12%, no sharp cut-off; inactive = mostly above about 10%;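 note: 100% = mean of DMSO negative control wells on the same plate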); conditions: P. berghei liver stage in HepG2, luciferase luminescence, concentration not given here; parasite load remaining: stronger effect = lower value; viability: measured here: HepG2 viability without parasites
# [2] = sensitizers of A549 cells to miR-34 induction, primary screen, imaging, A549 dox-inducible miR-34, nuclei and caspase counts (AID 1347080;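 active = compounds whose cell count with miR-34 switched on is under 0.7 times the count with it off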); conditions: A549 miR-34 inducible, Hoechst nuclei count, 48 h
# [3] = survival rescue of mitochondrial mutant cells in low glucose, primary screen, MELAS cybrids, Rieske KO mouse fibroblasts, CellTiter-Glo (AID 1508586);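 note: z relative to plate mean and SD of compound and empty wells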
# [4] = viability rescue of complex I mutant cybrids, primary screen, cell-based, galactose medium, ATP luminescence (AID 1645843;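 active = z-score of at least 1.8 in each of two replicates, scored against plate mean and spread of sample wells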;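 note: positive z means more ATP and so rescue of galactose-driven cybrid death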); conditions: complex I mutant cybrid cells, 72 h, stronger effect = higher value
# [5] = stronger effect = lower value, cell number ratio, induced over uninduced
# [6] = measured here: relative caspase fold change +Dox/-Dox
# [7] = measured here: total cells with miR-34 induction, stronger effect = lower value
# [8] = measured here: total cells without miR-34 induction
# [9] = MELAS cybrid survival, CellTiter-Glo 48 h, stronger effect = higher value
# [10] = Rieske KO mouse fibroblast survival, CellTiter-Glo 72 h
SMILES,parasite load remaining [1],viability [1],"fold change [2, 5]","fold change [2, 6]","cell count [2, 7]","cell count [2, 8]","z-score [3, 9]","z-score [3, 10]",z-score [4]
C=C1/C(=C/C=C2/CCC[C@]3(C)[C@@H]([C@H](C)CCCC(C)C)CC[C@@H]23)C[C@@H](O)C[C@@H]1O,43.3% (inactive),115%,0.847 (inactive),0.894,8220,9710,0.628 (inactive) and 0.37 (inactive),0.674 and -0.198,-2.23 (inactive)
CC[C@@H]1OC(=O)C[C@H](O)[C@@H](C)[C@@H](O[C@@H]2O[C@H](C)[C@@H](O[C@H]3C[C@@](C)(O)[C@@H](O)[C@H](C)O3)[C@H](N(C)C)[C@H]2O)[C@@H](C=O)C[C@@H](C)C(=O)/C=C/C(C)=C\[C@@H]1CO[C@H]1O[C@@H](C)[C@H](O)[C@H](OC)[C@@H]1OC,27.3% (inactive),67%,0.839 (inactive),1.48,9360,11200,0.258 (inactive),-0.691,0.54 (inactive)
CC(C)NC[C@@H](O)c1ccc(O)c(O)c1,67.9% (inactive),93.2%,1.04 (inactive) and 0.887 (inactive),1.51 and 1.13,10500 and 9200,10100 and 10400,0.464 (inactive),-0.759,-1.29 (inactive)
CNC1(C)[C@H]2CC[C@H](C2)C1(C)C (some centres not stated),95.3% (inactive),108%,0.905 (inactive),1.29,9940,11000,0.54 (inactive),-0.569,0.66 (inactive)
CCCCC(C)(O)C/C=C/[C@H]1[C@H](O)CC(=O)[C@@H]1CCCCCCC(=O)OC (some centres not stated),25.9% (inactive),64%,1.01 (inactive) and 0.901 (inactive),1.23 and 1.3,5920 and 9930,5880 and 11000,-0.242 (inactive) and 0.112 (inactive),-0.698 and -0.238,0.245 (inactive)
CC[C@]1(O)C[C@H]2CN(CCc3c([nH]c4ccccc34)[C@@](C(=O)OC)(c3cc4c(cc3OC)N(C)[C@H]3[C@@](O)(C(N)=O)[C@H](O)[C@]5(CC)C=CCN6CC[C@]43[C@@H]65)C2)C1,29.7% (inactive),79.5%,1.02 (inactive),1.58,1810,1780,-2.11,2.09,-1.99 (inactive)
COC(=O)c1ccc(=O)c2nc3/c(=C/O)c(O)cc(=O)c3[nH]c12,91.5% (inactive),96.5%,0.984 (inactive),1.28,3340,3400,0.379 (inactive),-0.491,-0.55 (inactive)
CO[C@H]1[C@@H]([C@@]2(C)O[C@@H]2CC=C(C)C)[C@]2(CC[C@H]1OC(=O)/C=C/C=C/C=C/C=C/C(=O)O)CO2,21% (inactive),104%,0.953 (inactive),1.44,6670,7000,0.116 (inactive),-0.135,-0.585 (inactive)
CC#CCC(C)[C@H](O)/C=C/[C@@H]1[C@H]2C/C(=C/CCCC(=O)O)C[C@H]2C[C@H]1O (some centres not stated),12.8% (inactive),77.5%,0.876 (inactive),1.59,8850,10100,-0.239 (inactive),-0.923,0.275 (inactive)
CC[C@H]1OC(=O)[C@H](C)[C@@H](O[C@H]2C[C@@](C)(OC)[C@@H](O)[C@H](C)O2)[C@H](C)[C@@H](O[C@@H]2O[C@H](C)C[C@H](N(C)C)[C@H]2O)C(C)(O)C[C@@H](C)CN(C)[C@H](C)[C@@H](O)[C@]1(C)O (some centres not stated),18.4% (inactive),65.5%,0.876 (inactive),1.13,9530,10900,-0.337 (inactive) and 0.0634 (inactive),-0.912 and -0.719,0.015 (inactive)
CC(C)C[C@H](NC(=O)[C@@H](COC(C)(C)C)NC(=O)[C@H](Cc1ccc(O)cc1)NC(=O)[C@H](CO)NC(=O)[C@H](Cc1c[nH]c2ccccc12)NC(=O)[C@H](Cc1cnc[nH]1)NC(=O)[C@@H]1CCC(=O)N1)C(=O)N[C@@H](CCCN=C(N)N)C(=O)N1CCC[C@H]1C(=O)NNC(N)=O,53.9% (inactive),102%,0.891 (inactive),1.53,10600,11900,-0.533 (inactive),-0.444,0.71 (inactive)
CN1[C@@H](C[C@H](O)c2ccccc2)CCC[C@H]1CC(=O)c1ccccc1,53.1% (inactive),128%,0.934 (inactive),1.15,9500,10200,-0.675 (inactive),-0.32,0.205 (inactive)
COc1ccc(C(=O)/C(Br)=C\C(=O)O)cc1,25.4% (inactive),107%,0.888 (inactive),1.39,9940,11200,-0.188 (inactive),-0.289,-0.925 (inactive)
